From PubChem BioAssay
FECH inh: inhibitors of human ferrochelatase, primary screen, biochemical, purified FECH, Ni-mesoporphyrin absorbance; Ferrochelatase, mitochondrial (Homo sapiens), P22830; Ni-mesoporphyrin absorbance 550 nm; calls only at 10 µM (by protocol); 3.3% of 20,000 active;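 active = enzyme reaction rate more than 3 SD below the solvent-only control wells on the same plate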;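 note: lower slope than DMSO wells means FECH inhibition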
Target sequence (P22830 whole entry, looked up): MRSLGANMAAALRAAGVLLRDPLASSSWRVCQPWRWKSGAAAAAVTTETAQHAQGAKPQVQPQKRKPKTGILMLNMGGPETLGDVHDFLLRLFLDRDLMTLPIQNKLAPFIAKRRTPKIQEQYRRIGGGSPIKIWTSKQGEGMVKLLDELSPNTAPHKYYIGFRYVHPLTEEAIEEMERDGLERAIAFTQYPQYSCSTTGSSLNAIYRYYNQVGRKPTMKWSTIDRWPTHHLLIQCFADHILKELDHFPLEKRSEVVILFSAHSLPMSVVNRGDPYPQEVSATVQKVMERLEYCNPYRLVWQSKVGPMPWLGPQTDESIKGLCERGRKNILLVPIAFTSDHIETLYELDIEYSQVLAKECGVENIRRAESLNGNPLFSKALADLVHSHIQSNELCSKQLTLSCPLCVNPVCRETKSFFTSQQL
Calls only; 0 = inactive; + = active, no number. Only a selection was taken, and hits are over-represented in it overall.

SMILES | FECH inh
COc1ccccc1CNC(=O)Cn1nc(N2CCN(c3ccc(F)cc3)CC2)ccc1=O | 0
COc1cccc(NC(=O)c2ccc(=O)n(Cc3ccc(F)cc3)c2)c1 | 0
Cc1cc(C)n(CCCC(=O)N2CCOC3(CNCCOC3)C2)n1 (centres undefined) | 0
Nc1ccnc(-c2cccc3cccnc23)c1 | 0
Cc1ccccc1-c1cc(N2CCN(C(=O)Nc3ccc4c(c3)OCCO4)CC2)ncn1 | 0
Nc1nc(CCNC(=O)c2cccc(CC3CCNCC3)c2)cs1 | 0
COc1cccc(N2CC(NC(=O)C3CCCC3)CC2=O)c1 (centres undefined) | 0
Cc1ccc(-c2cc(C(=O)N3CCCC3Cn3cccn3)n[nH]2)o1 (centres undefined) | 0
COC(=O)c1cc2n(n1)CCCN(C(=O)c1cc3c([nH]c1=O)CCCC3)C2 | 0
CCc1ccccc1NCc1nc2nc3c(c(=O)n2[nH]1)CCC3 | +
CCc1ccc2c(c1)-c1ccccc1S(=O)(=O)N2CC(=O)NCc1ccncc1 | +
CCc1[nH]ncc1C(=O)NCc1cccnc1Oc1cccc(C(F)(F)F)c1 | 0
Cc1ccccc1NC(=O)c1ccc(=O)n(Cc2cccc(F)c2)c1 | 0
Cc1ccc(C)c(OC(C)C(=O)N2CCc3[nH]nc(C(C)C)c3C2)c1 (centres undefined) | 0
Cc1ccc(NC(=O)N2CCC(n3cnc4cccnc43)CC2)c(Cl)c1 | 0
Cc1ccccc1NS(=O)(=O)c1cc(N2C(=O)CCS2(=O)=O)ccc1C | +
COc1ccc(N2CCN(C(=O)c3nc4ccccc4n(C)c3=O)CC2)cc1 | 0
CCOCc1nccc(-c2cc(C(=O)O)ccn2)n1 | +
Cc1ccc(Nc2cc(C)nc(N3CCN(S(=O)(=O)c4ccc(C)c(C)c4)CC3)n2)cc1 | 0
CC(C)c1nccn1C(C)C(=O)NCc1ccc2c(c1)OCO2 (centres undefined) | 0
Cc1c(Cl)cccc1NC(=O)CN1CCCN(Cc2ccccc2Cl)S1(=O)=O | +
Cc1ccc(Cl)cc1NC(=O)CN1CCCN(Cc2ccccc2Cl)S1(=O)=O | +
COc1cccc(NC(=O)CN2CCN(Cc3ccc(F)cc3)S2(=O)=O)c1 | 0
Cc1ccccc1C1(O)CCN(Cc2cnc(-c3ccccn3)nc2)C1 (centres undefined) | 0
Cc1cc(NC(=O)c2cccc(Br)c2)n(-c2ncnc3c2cnn3-c2ccc(F)cc2)n1 | 0
SMILES | FECH inh
Cc1ccc(C(C)NC(=O)CN2CCC(O)(CN3CCCC3)CC2)cc1 (centres undefined) | +
NS(=O)(=O)c1ccc(-c2cccc3cccnc23)s1 | 0
CC(=O)NCCc1cn(-c2cccc(OC(C)C)c2)cn1 | +
Cc1cccc(CN2CCCN(CC(=O)Nc3ccccc3F)S2(=O)=O)c1 | +
Cc1ccc(C2=CC(c3ccc(F)cc3)n3nc(NS(=O)(=O)c4ccccc4)nc3N2)cc1 (centres undefined) | 0
Cc1ccc(N=C2NC(=O)C(Cc3nc(C)nn3-c3ccc(F)cc3)S2)cc1 (centres undefined) | 0
CCc1ccc(-n2c(CN3CCN(S(=O)(=O)c4ccc(C)c(C)c4)CC3)nc3cccnc32)cc1 | 0
CCCc1cc(Sc2ccc(NS(=O)(=O)c3cccc(Cl)c3)cc2)n2ncnc2n1 | 0
CC(=O)c1cccc(NC(=O)Cn2c(C(=O)OC(C)C)cc3ccsc32)c1 | 0
CCOc1ccc(C(=O)N2C[C@@H](N)C[C@H]2C(=O)NC)cc1OCC | 0
CCc1nc2nc(C)[nH]n2c(=O)c1NC(=O)Nc1ccccc1F | 0
CC(C)(C)c1ccc(S(=O)(=O)NCc2nc3cccnc3n2Cc2ccc(F)cc2)cc1 | 0
COc1ccc(/C=C/CN2CCC(n3cc(CCO)nn3)CC2)cc1 | 0
COc1ccc(CNc2nc3nc(CN4CCCC4)cc(=O)n3[nH]2)cc1 | +
COc1ccc(CNc2nc3nc(CNc4ccccc4Cl)cc(=O)n3[nH]2)cc1 | 0
NC(=O)c1cnc2n1CCN(C(=O)c1ccc(-n3ccnc3)cc1)C2 | 0
CCCNCc1cc(=O)n2[nH]c(NCc3ccc(Cl)cc3)nc2n1 | 0
Cc1nn(C)c(N2CCOCC2)c1CN1CCCC(C(=O)c2ccccn2)C1 (centres undefined) | 0
CC(C)c1nc2cc(-c3ccn[nH]3)ccc2o1 | 0
CCc1ccccc1NC(=O)N1CCC2(CC1)C(=O)NCCN2C | 0
CN(C1CCS(=O)(=O)C1)S(=O)(=O)c1ccc(N2C(=O)CCS2(=O)=O)cc1 (centres undefined) | 0
CCc1c(C)sc2ncnc(N3CCCN(C(=O)COC)CC3)c12 | 0
Cc1cccc(Nc2nc(NCC3CCCO3)nc3c2cnn3-c2ccccc2)c1 (centres undefined) | 0
Cc1ccc(S(=O)(=O)N2CCN(Cc3nc4cccnc4n3-c3ccccc3)CC2)cc1C | 0
Cc1ccsc1CCNC(=O)c1ccccc1C1CCNC1 (centres undefined) | 0
Cc1ccc(NCc2cc(=O)n3[nH]c(NCc4ccccc4)nc3n2)cc1Cl | 0
CCc1ccc(S(=O)(=O)N2CCN(Cc3nc4cccnc4n3-c3ccc(C)cc3)CC2)cc1 | 0
CCc1ccc2c(c1)-c1ccccc1S(=O)(=O)N2CC(=O)NCCc1ccc(OC)c(OC)c1 | 0
